# Measured values reported in PubChem BioAssay AID588335 (The Scripps Research Institute Molecular Screening Center, 2011).
# Out of some 360,000 compounds screened, about 4,500 (1.2%) were called active. Many of the other results were omitted from the sample, so actives are more common in it than they were. Values without a mark were called inactive. Cut-off read from the data, not from the text of the source: active = inhibition above about 30%; inactive = the rest.
# Experiment: GDH-TPI coupling enzyme inhibitors, primary screen, artefact control for M. tuberculosis FBA inhibitor project, biochemical, absorbance, full deck (AID 588335);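 note: 0% = DMSO wells and 100% = wells lacking the enzyme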
# Details: GDH-TPI coupled enzyme counterscreen, NADH absorbance; at 4.8 µM; stronger effect = higher value
row,Structure (SMILES),inhibition
1,Cc1ccc(-c2cc(C(=O)N/N=C/C=C/c3ccco3)c3ccccc3n2)cc1C,52.1% (active)
2,CCN1C(=O)[C@H]2[C@@H](c3ccccc3)N[C@]3(CCCN(Cc4ccc(C)cc4)C3=O)[C@H]2C1=O,-3.32%
3,COc1cccc(C(=O)NC(=O)Nc2nc(C)cc(C(F)(F)F)n2)c1,-10%
4,NS(=O)(=O)c1ccc(NC(=O)COC(=O)c2cc3ccccc3oc2=O)cc1,32.9% (active)
5,COc1ccc(SC[C@H](Cc2ccccc2)N2CCN(CCc3ccccc3)CCC2=O)cc1,3.36%
6,O=C(N/N=C/c1ccoc1)c1ccc(Cl)cc1Cl,-4.38%
7,CCOC(=O)N1CCN(C(=O)CSc2nnc(-c3c[nH]c4ccccc34)n2CCOC)CC1,21.3%
8,CC(C)(C)NC(=O)COC(=O)c1cc(Br)ccc1Cl,-3.49%
9,CC(C)Oc1ccc(C2NC(=O)NC2=O)cc1 (stereo unspecified),1.41%
10,CCCSc1nc2sc3c(c2c(=O)n1-c1ccc(OC)cc1)CCN(C)C3,14.5%
11,Cn1c(=O)n(C)c2cc(/C=N/NC(=O)c3cccc(Br)c3)ccc21,31.9% (active)
12,O=C(NCc1ccccc1Cl)C1CCN(c2ncnc3c2nc2n3CCCCC2)CC1,-11.1%
13,CC1(C)CC(=O)C=C(NCc2ccncc2)C1,0.7%
14,COc1ccc(CNC(=O)c2ccc(Br)s2)cc1OC,-1.03%
15,CC(C)NC(=O)NCCCCCCS(C)=O (stereo unspecified),16.7%
16,Cc1ccc(C(=O)NNC(=O)c2cc3cc4ccccc4nc3s2)cc1,10.2%
17,CCCCOc1ccc(C(=O)N/C(=C/C=C/c2ccccc2)C(=O)N2CCOCC2)cc1,20.1%
18,COc1ccc(Cl)cc1C=CC=NNC(=O)c1ccncc1,50% (active)
19,COc1ccc(O)c(C(=O)c2cnc3onc(C(C)C)c3c2)c1,5.83%
20,CC(OC(=O)Cc1ccc(F)cc1)C(=O)N1CCc2ccccc21 (stereo unspecified),3.45%
21,Cc1c(C(=O)OC(C)C)sc(NC(=O)c2cccnc2)c1C#N,20.9%

row,Structure (SMILES),inhibition
1,CC(CNS(=O)(=O)c1ccc(Br)cc1)CN(C)C (stereo unspecified),-2.58%
2,O=C(Nc1ccc(N2CCOCC2)cc1)c1cccc2c(-c3ccc(F)c(F)c3)coc12,1.77%
3,Cc1ccccc1N1CC(C(=O)Nc2ccc3c(c2)OCO3)CC1=O (stereo unspecified),7.55%
4,OCC(O)C1OCOC(C(O)CO)C1O (stereo unspecified),3.51%
5,COc1ccc([C@H]2CC(=O)C=C(/C=C/c3ccccc3)C2)cc1,37.2% (active)
6,CCOc1ccc(NC(=S)NC(=O)/C=C/c2ccc(OC)cc2)c([N+](=O)[O-])c1,11.6%
7,COC(=O)CSc1nnc(NC(=O)CCc2ccccc2)s1,3.45%
8,CN(C)CCn1c(=S)[nH]c2ccc(Cl)cc2c1=O,32.9% (active)
9,O=C(N/N=C/c1c(O)n(C2CC2)c(=S)[nH]c1=O)c1ccccc1,25.8%
10,CN(Cc1ccccc1)C(=O)COC(=O)/C=C/c1ccc2c(c1)OCO2,35% (active)
11,COc1cc(C=NC2CCCCC2)ccc1O,32.4% (active)
12,CC(=O)N1C(=O)C2(Nc3ccccc3N2)c2ccccc21,34.1% (active)
13,COc1ccc([C@H]2CC(=O)C=C(/C=C/c3ccc(Cl)cc3)C2)cc1,2.59%
14,O=C1/C(=C/c2ccc3c(c2)OCO3)Oc2cc(OCC(=O)N3CC(O)C[C@H]3C(=O)O)ccc21 (stereo partly specified),28.4%
15,Cc1cccc(C)c1NC(=O)CNC(=O)c1ccc(N2CCOCC2)c([N+](=O)[O-])c1,1.79%
16,Cc1cc(C)nc(N/N=C/c2c(CO)cnc(C)c2O)n1,16.2%
17,COc1cccc(Nc2ncccc2C(=O)O)c1,11.1%
18,CCOc1ccc(-n2c(SCC(=O)Nc3ccc(OC)cc3)nc3sc4c(c3c2=O)CCN(C)C4)cc1,19.9%
19,O=C1c2cccc3cccc(c23)C(=O)N1c1cccc(O)c1,24.8%
20,CCCc1ccc(-c2c(C)sc(NC(=O)c3ccnn3C)c2C#N)cc1,17.4%
21,CN(CCC1CCOCC1)Cc1cn[nH]c1-c1ccc(-c2ccccc2)cc1,13%

row,Structure (SMILES),inhibition
1,CCn1nc(NC(=O)c2ccco2)c2cc3ccc(C)cc3nc21,-4.08%
2,CCCn1c(C(=O)c2ccccc2OC)nc2ccccc21,8.57%
3,Cc1cc(=O)oc2c3c(cc(OCC(=O)NCC(O)c4ccccc4)c12)OC(C)(C)CC3 (stereo unspecified),15.3%
4,Cc1cc(OC(=O)c2ccccc2)c([N+](=O)[O-])c(=O)[nH]1,3.89%
5,CCN(CC)CCCNC(=O)c1ccc2c(=O)n(Cc3ccc4c(c3)OCO4)c(=S)[nH]c2c1,3.66%
6,O=c1c2ccccc2[nH]c(=S)n1-c1cccc(Cl)c1,9.09%
7,Cc1ccc(C(=O)N/C(=C\c2cn(C)c3ccccc23)C(=O)N2CCN(C)CC2)cc1,18.5%
8,Cc1ccc(-n2ncc3c2CC(C)(C)CC3NC(=O)Cc2c(C)noc2C)cc1 (stereo unspecified),2.41%
9,CCC(C)(C)c1ccc(Oc2ccc(NC(=O)COC(=O)C3=COCCO3)cc2)cc1,-7.05%
10,COc1ccccc1CC(=O)Nc1ccc(S(=O)(=O)N2CCCC2)cc1,3.02%
11,CCOC(=O)c1sc(NC(=O)C2CSC3(C)CCC(=O)N23)nc1C (stereo unspecified),4.14%
12,N#CC1(Nc2ccc3c4c(cccc24)CC3)CCCCC1,18.6%
13,COc1ccc(N2CCN(C(=O)CNS(=O)(=O)c3ccc(C)c(C)c3)CC2)cc1,10.1%
14,O=c1c2ccccc2nc2n1C(CSCc1cccc(C(F)(F)F)c1)CS2 (stereo unspecified),32.9% (active)
15,COc1ccc(C)cc1N(C(=O)Cn1nnc(-c2ccc(C)o2)n1)C(C(=O)NC1CCCC1)c1ccncc1 (stereo unspecified),-13.4%
16,CCOc1ccc(/C=N\NC(=O)c2c(C)nc3cc(C)ccn23)cc1,21.5%
17,O=C(NNC1=NCCC1)c1cccc(S(=O)(=O)N2CCCCC2)c1,5.45%
18,COc1ccc2nc(NC(=O)c3ccc(Br)s3)sc2c1,32.7% (active)
19,O=C(N/N=C/c1ccco1)c1ccc(C(=O)N/N=C/c2ccco2)o1,47.5% (active)
